Most compounds without a hit are left out; they make up all but 3.1% or so of the library.
KKLEB cytotox – CF airway cell cytotoxicity counter-screen; actives 0.36% (n = 360,000); KKLEB CF airway cells viability, ATPlite luminescence, overnight; stronger effect = lower value; cells stimulated with P. aeruginosa culture filtrate; activity change (cytotoxicity), % at 5 µM; AID 602141;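 active = corrected activity change at or below -50% at 5 µM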
TRAIL sens C8 – caspase-8 TRAIL sensitization | NB7+C8 cells + TRAIL, ATPlite viability luminescence | inhibition (viability loss, TRAIL sensitization), % at 10 µM | actives 1% (n = 360,000);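 active = compounds causing at least 50% loss of cell viability in the single-dose screen, relative to plate controls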
Peg3 prom inh – Peg3 promoter activity inhibition; HeLa PEG-Prom luciferase reporter, luminescence, overnight; inhibition, % at 20 µM; actives 1.7% (n = 360,000); AID 588405;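 active = inhibition of at least 50% at 20 µM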
HIF-2a inh – inhibitors of HIF-2a; inhibition, % at 18.8 µM; AID 624352; actives 0.72% (n = 360,000); 786-0 RCC cells HIF-2a reporter, luciferase luminescence, overnight;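 active = inhibition of the luminescence signal of 40% or more relative to plate controls, in a single-dose primary screen at 18.75 µM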
CF NFkB inh – inhibitors of cystic fibrosis induced NF-kB. inhibition, % at 5 µM. KKLEB NF-kB-GFP reporter, PAF-induced, GFP fluorescence overnight. actives 0.86% (n = 360,000);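 active = at least 50% inhibition at 5 µM, scaled per plate between neutral and stimulator controls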;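 note: PAF is a Pseudomonas aeruginosa culture filtrate used as stimulus; plate controls were PAF-stimulated DMSO wells for no effect and unstimulated DMSO wells for full effect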
PPC-1+TRAIL kill – kills PPC-1 cancer cells in the presence of TRAIL | PPC-1 cells + TRAIL, ATPLite viability luminescence | cell killing (% activity), % at 4 µM or 5 µM | actives 0.41% (n = 220,000);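 active = cell killing above 50% in the first pass at 4 µM, then a duplicate retest at 5 µM averaging 50% or more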;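 note: plate controls were cells with TRAIL plus DMSO for no effect and medium-only wells lacking cells for full effect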
CF NFkB inh conf – CF NF-kB inhibition confirmation, single concentration; shares compounds with CF NFkB inh; KKLEB CF airway cells, PAF-induced NF-kB-GFP fluorescence, overnight; inhibition, % at 5 µM; actives 64% (n = 1,300); in the data active = inhibition above about 40%;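 note: stimulus PAF is a Pseudomonas aeruginosa filtrate and not platelet activating factor; plate controls were DMSO wells with stimulus for no effect and unstimulated DMSO wells for full effect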
Active calls of the source: *; · = no result given.

SMILES	KKLEB cytotox	TRAIL sens C8	Peg3 prom inh	HIF-2a inh	CF NFkB inh	PPC-1+TRAIL kill	CF NFkB inh conf
CCN(CC)CCNC(=O)c1ccc(NC(=O)C2CCN(c3ncnc4sc(C)c(C)c34)CC2)cc1	-17.8	1.9	79.6*	28.3	54.6*	·	56.0*
C[C@@H]1CN([C@H](C)CO)C(=O)c2cc(NC(=O)Nc3ccc(C(F)(F)F)cc3)ccc2O[C@H]1CN(C)S(=O)(=O)c1ccc(Cl)cc1	-6.1	28.4	22.7	-0.2	63.6*	·	69.7*
CC(=O)Nc1ccc(C(=O)N/N=C/c2ccccc2OCc2ccccc2)cc1	-18.4	-14.7	-22.1	-47.1	-19.1	19.1	·
COc1cccc(/C=N/n2c(C3CCCCC3)n[nH]c2=S)c1	-12.0	-17.4	18.0	7.2	60.4*	·	76.8*
COCCNC(=O)C1(C)CCCN(Cc2csc(-c3ccc(Cl)cc3)n2)C1 (configuration not stated)	-0.9	-2.3	10.1	-4.5	4.1	·	·
CCN1C(=O)N(CC)C(O)(c2ccccc2)C1(O)c1ccccc1 (configuration not stated)	-0.8	-17.7	3.0	7.7	13.0	16.3	·
CNC(=O)[C@H]1O[C@@H](n2cnc3c(NCc4cccc(I)c4)ncnc32)[C@H](O)[C@@H]1O	-5.5	2.0	15.5	14.8	-7.0	·	·
Cc1c(C(=O)OCC(C)C)[nH]c2c1C(=O)CC(c1ccco1)C2 (configuration not stated)	-24.0	21.6	-41.1	-60.9	50.8*	24.5	52.6*
O=C(Nc1cccc(Cl)c1)Nc1ccc(Br)cc1F	-43.2	30.7	-154.8	-247.8	59.2*	6.6	20.0
CCc1ccc(CNC(=O)C2CCN(S(=O)(=O)N3CCCCC3)CC2)cc1	2.8	-6.6	14.6	19.2	-16.5	·	·
C=CC[C@@H](CC(=O)N[C@H](CO)Cc1ccccc1)C(=O)NC[C@H](OC(=O)[C@@H](CC=C)Cc1ccc(F)cc1)c1ccccc1	-40.6	1.9	78.6*	-2.2	54.2*	·	63.0*
COc1ccc(-c2cc(NC=O)c3ncc(-c4ccc(OC)c(OC)c4)n3c2)c(OC)c1	-28.4	-11.2	46.9	9.6	60.3*	·	87.1*
COc1ccccc1-c1cc(NC=O)c2ncc(-c3cccc(C(C)=O)c3)n2c1	-19.0	4.4	42.3	-29.3	59.1*	·	44.4*
Cc1cn(C2CCCCO2)c(=O)[nH]c1=O (configuration not stated)	14.8	9.4	-3.2	6.3	-19.7	·	·
COc1ccc(NC(=O)Nc2nnc(-c3ccccc3SCc3ccccc3)s2)cc1	-34.6	4.6	-2.0	16.7	50.3*	12.6	21.1
CCN(c1ccccc1)c1nc(C#N)nc(N(CC)c2ccccc2)n1	-24.7	-12.0	1.4	23.5	52.3*	-9.1	-20.0
Nc1ncnc(NC2CCS(=O)(=O)C2)c1[N+](=O)[O-] (configuration not stated)	-5.8	1.6	-24.6	10.9	52.0*	6.3	35.1
Cc1noc(C)c1COC(=O)c1cc2c(C)nn(-c3ccc(F)cc3)c2s1	-31.2	6.7	13.7	21.4	51.0*	-7.4	8.1
O=C(CCC(=O)c1ccc(Cl)cc1)OCc1nc2ccsc2c(=O)[nH]1	9.9	5.2	5.8	11.3	24.1	·	·
O=C(Nc1nc2ccccc2c2nc3ccccc3n12)c1ccc(F)cc1	·	·	·	·	·	6.0	·
Cc1ccc(C(=O)N/N=C\C=C\c2ccccc2[N+](=O)[O-])cn1	-1.2	3.1	3.6	5.9	7.7	32.6	·
CC1(Cc2cccc(F)c2)C(=O)Nc2ccc(-c3cccnc3)cc21 (configuration not stated)	4.8	-3.0	19.8	15.1	72.4*	·	66.3*
CCCCC1(CO)C(=O)N(c2ccccc2)N(c2ccccc2)C1=O	1.7	-5.8	9.0	24.2	8.4	-14.4	·
CCN(CC)S(=O)(=O)c1ccc(NC(=O)c2ccc(OCC3CCCO3)cc2)cc1 (configuration not stated)	2.0	14.0	31.3	0.7	4.8	·	·
O=c1c(O)c(-c2ccccc2)oc2cc(O)cc(O)c12	6.4	-12.3	-203.5	-97.2	59.6*	·	62.0*
SMILES	KKLEB cytotox	TRAIL sens C8	Peg3 prom inh	HIF-2a inh	CF NFkB inh	PPC-1+TRAIL kill	CF NFkB inh conf
Cc1[nH]c2ccc(C(=O)OCC(=O)NC3(C#N)CCCCC3)cc2c1C	8.7	-1.0	6.6	0.7	-34.4	·	·
COc1ccc(/C=C/C(=O)c2cc(F)ccc2OC(=O)c2ccccc2C)cc1OC	-27.0	-47.6	19.3	24.5	54.2*	21.9	45.4*
O=C(Nc1nc2ccc(F)cc2s1)C1CCN(S(=O)(=O)c2cc([N+](=O)[O-])ccc2Cl)CC1	-16.7	25.8	-36.3	-209.1	78.8*	12.0	72.3*
O=C(COC(=O)c1cc[n+]([O-])cc1)NC(=O)c1ccc(OC(F)F)cc1	-7.8	1.9	13.0	6.0	0.8	·	·
Cc1ccc(-c2cc(C(=O)N(C)Cc3cnn(C)c3C)c3cc(Br)ccc3n2)cc1	-6.7	21.8	-16.9	-42.6	66.9*	15.0	58.1*
N#C/C(=C\c1ccc(F)c(F)c1)C(=O)NC1CCCCC1	-18.2	8.1	8.3	27.6	51.5*	10.0	15.7
CN(c1ncnc(N)c1[N+](=O)[O-])C1CCS(=O)(=O)C1 (configuration not stated)	-13.5	1.5	-2.8	7.9	51.1*	-2.1	60.6*
O=C(Nc1cccc(Oc2ccccc2)c1)C1Cc2c(-c3ccccc3)ccnc2O1 (configuration not stated)	0.0	-16.0	1.9	2.9	10.9	·	·
CCN(CC)S(=O)(=O)c1ccc(OC(C)C)c(NC(=O)C2=COCCO2)c1	8.2	4.9	14.5	8.5	-7.5	·	·
O=C(O)c1cc(-c2cccc3ccccc23)nc2ccccc12	9.5	-0.6	-9.8	18.0	9.2	·	·
S=c1[nH]nc(-c2cc(-c3ccccc3)n[nH]2)n1/N=C/c1ccccc1	24.2	-16.3	1.0	-13.3	-25.1	1.1	·
CC(=O)Nc1ccc(-c2ccnc3c2CC(C(=O)NCc2ccco2)O3)cc1 (configuration not stated)	-44.3	5.7	-16.1	26.9	60.0*	·	60.9*
COc1ccc(OC)c(-c2nnc3n2N=C(c2ccc(OC)c(OC4CCCC4)c2)CS3)c1	-20.8	24.9	13.3	25.4	66.5*	·	71.0*
COc1ccc(NC(=O)c2ccc(Cl)nc2)cc1S(=O)(=O)N1CCOCC1	-0.8	6.6	5.4	9.2	3.3	·	·
COc1cc(C(=O)NC2CCN(C)CC2)ccc1Nc1ncc2c(n1)N(CCc1ccccc1)CCC(=O)N2C	-22.8	20.6	-64.0	-75.8	-135.7	·	·
C[C@H]1CN([C@@H](C)CO)C(=O)c2cc(C#CCC3CCCC3)cnc2O[C@@H]1CN(C)C(=O)CC1CC1	-0.1	-30.8	-3.6	-19.9	-6.3	·	·
CC1(C(=O)Nc2ccc3[nH]ncc3c2)CCN1C(=O)CCc1ccccc1 (configuration not stated)	10.9	-2.3	3.1	7.7	0.1	·	·

Source: PubChem
